# Test results as given in PubChem BioAssay (Tox21).
# Unmarked numbers belong to inactive results. Inconclusive results are not listed. A call without a number means that no potency is given here. Activity calls are given as the source filed them. Unless noted, calls come from the whole dose curve; as a rule, active = well fitted curve in the direction sought with a large enough effect in the repeat runs; inconclusive = weak or mixed curves; inactive = no such curve, though single readings can be large; an effect the other way counts as inactive or inconclusive.
# What was measured:
# [1] = qHTS assay for small molecules that induce genotoxicity in human embryonic kidney cells expressing luciferase-tagged ATAD5 (AID 651632); note: nearly all actives have a fitted effect of over 15% in size
# How it was run: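 Concentration-response screen for ATAD5 upregulation in HEK293T luciferase reporter cells; 16 hr treatment at 37C, then luminescence after 30 min with Amplite at room temperature.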
# [2] = qHTS assay for small molecule agonists of the p53 signaling pathway - cell viability (AID 651633; calls by dose curve; note: nearly all actives have a fitted effect of over 30% in size; note: potency is the fitted concentration of half-maximal effect)
# How it was run: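 p53RE-bla cells were treated with compound for 16 hours at 37 C. Cytotoxicity was then measured as CellTiter-Glo luminescence after 30 min at room temperature.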
# [3] = qHTS assay for small molecules that induce genotoxicity in human embryonic kidney cells expressing luciferase-tagged ATAD5 - cell viability (AID 651634; calls by dose curve; note: nearly all actives have a fitted effect of over 25% in size)
# How it was run: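 15.5 hr compound or vehicle exposure of HEK293T cells expressing luciferase-tagged ATAD5 at 37C; live-cell protease activity is read by fluorescence after 30 min of CellTiter-Fluor.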
# [4] = qHTS assay for small molecule disruptors of the mitochondrial membrane potential - cell viability (AID 720634; calls by dose curve;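 note: human HepG2 liver cancer cells; series mostly up to about 83 µM; nearly all actives have a fitted effect of over 20% in size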)
# How it was run: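 In this qHTS format, HepG2 cells plated overnight were pinned with compound, incubated 1 hr, and assayed for ATP luminescence with CellTiter-Glo after m-MPI dye addition.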
# [5] = qHTS assay to test for compound auto fluorescence at 590 nm (red) in HepG2 cells (AID 720674)
# How it was run: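 Seeding: 2,000 HepG2 cells/well, MEM/10% FBS, overnight 37 C. Dosing: compound vs DMSO. Incubation: 1 hr, 37 C, 5% CO2. Read: fluorescence 540 ex/590 em, Rose Bengal sodium as red reference.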
# [6] = qHTS assay to test for compound auto fluorescence at 460 nm (blue) in HEK293 cells (AID 720678)
# How it was run: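 Blue read-out at excitation 405 nm and emission 460 nm follows overnight compound exposure of HEK293 cells at 37C in 5% CO2. Activity is given as auto fluorescence equivalency to triamterene.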
# [7] = qHTS assay to test for compound auto fluorescence at 535 nm (green) in HEK293 cells (AID 720680)
# [8] = qHTS assay to test for compound auto fluorescence at 535 nm (green) in HEK293 cell free culture (AID 720682)
# How it was run: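 Intrinsic compound fluorescence is measured in culture medium containing 10% FBS, with excitation at 485 nm and detection at 535 nm, referenced to fluorescein.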
# [9] = qHTS assay to test for compound auto fluorescence at 590 nm (red) in HEK293 cell free culture (AID 720683)
# How it was run: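 Cell-free wells of DMEM with 10% FBS received compound, and intrinsic fluorescence was read at excitation/emission 540/590 nm. Values expressed as equivalence to Rose Bengal sodium.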
# [10] = qHTS assay to test for compound auto fluorescence at 460 nm (blue) in HepG2 cell free culture (AID 720685)
# How it was run: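 Cell-free plates of MEM plus 10% FBS received 23 nL compound or DMSO vehicle; blue-channel (405/460 nm) intensity scored against triamterene as reference fluorophore.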
# [11] = qHTS assay to test for compound auto fluorescence at 460 nm (blue) in HepG2 cells (AID 720687)
# How it was run: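 HepG2 cells in MEM with 10% FBS, attached overnight at 37 C, were exposed to compound or DMSO for 1 hr at 37 C, 5% CO2. Blue fluorescence was read at 405/460 nm, with triamterene as reference fluorophore.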
# [12] = qHTS assay for identifying genotoxic compounds that show differential cytotoxicity against isogenic chicken DT40 cell lines with known DNA damage response pathways - wild type cell line (AID 743012); note: nearly all actives have a fitted effect of over 60% in size; note: potency is the fitted concentration of half-maximal effect
# How it was run: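 Endpoint: CellTiter-Glo luminescence, 30 min RT. Cells: wild type DT40, 300/well. Exposure: compounds in DMSO, 40 h, 37 C/5% CO2, after ~0.5 h pre-incubation.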
# [13] = qHTS assay to identify small molecule antagonists of the androgen receptor (AR) signaling pathway - cell viability counter screen (AID 743033; note: nearly all actives have a fitted effect of over 45% in size)
# [14] = tested on: thyroid hormone receptor (rat, GH3 cells); test: qHTS assay to identify small molecule agonists of the thyroid receptor (TR) signaling pathway (AID 743066; calls by dose curve)
# [15] = qHTS assay to identify small molecule antagonists of the estrogen receptor alpha (ER-alpha) signaling pathway - cell viability counter screen (AID 743074; calls by dose curve;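 note: HEK293 cells carrying ER-alpha-UAS-bla reporter stimulated with 17beta-estradiol; nearly all actives have a fitted effect of over 45% in size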)
# [16] = qHTS assay to identify small molecule antagonists of the estrogen receptor alpha (ER-alpha) signaling pathway using the BG1 cell line - cell viability counter screen (AID 743081);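 note: compound given together with 17beta-estradiol as the ER stimulus; series mostly up to about 70 µM; nearly all actives have a fitted effect of over 45% in size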
# Aromatase (Homo sapiens) = Aromatase (Homo sapiens) (UniProt P11511); test: qHTS assay to identify aromatase inhibitors (AID 743083); note: nearly all actives have a fitted effect of over 55% in size; note: potency is the fitted concentration of half-maximal effect
# [17] = qHTS assay to identify aromatase inhibitors - cell viability counter screen (AID 743084);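 note: cells stimulated with testosterone during compound exposure; nearly all actives have a fitted effect of over 55% in size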
# [18] = qHTS assay to identify small molecule that activate the aryl hydrocarbon receptor (AhR) signaling pathway - cell viability counter screen (AID 743086);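 note: HepG2 liver cells carrying the AhR DRE luciferase reporter; series mostly up to about 70 µM; nearly all actives have a fitted effect of over 45% in size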
# How it was run: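 HepG2-AhR-luc (HG2L7.5c1) cells, 4000/well, treated 24 h at 37 C with compound; viability measured as CellTiter-Fluor fluorescence after 30 min in the same wells as the luciferase read.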
# [19] = qHTS assay to identify small molecule phospholipidosis (PLD) inducers (AID 1259344; active = well fitted curve in the direction sought with a large enough effect; an effect the other way counts as inactive or inconclusive)
# How it was run: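 Read-out is LipidTOX Red fluorescence (ex 595/em 615) imaged in HepG2 cells after 24 h compound exposure at 37 C, with Hoechst nuclear counterstain (ex 352/em 461) allowing per-cell normalisation.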
# Sequence of Aromatase (Homo sapiens) (P11511 whole entry, looked up): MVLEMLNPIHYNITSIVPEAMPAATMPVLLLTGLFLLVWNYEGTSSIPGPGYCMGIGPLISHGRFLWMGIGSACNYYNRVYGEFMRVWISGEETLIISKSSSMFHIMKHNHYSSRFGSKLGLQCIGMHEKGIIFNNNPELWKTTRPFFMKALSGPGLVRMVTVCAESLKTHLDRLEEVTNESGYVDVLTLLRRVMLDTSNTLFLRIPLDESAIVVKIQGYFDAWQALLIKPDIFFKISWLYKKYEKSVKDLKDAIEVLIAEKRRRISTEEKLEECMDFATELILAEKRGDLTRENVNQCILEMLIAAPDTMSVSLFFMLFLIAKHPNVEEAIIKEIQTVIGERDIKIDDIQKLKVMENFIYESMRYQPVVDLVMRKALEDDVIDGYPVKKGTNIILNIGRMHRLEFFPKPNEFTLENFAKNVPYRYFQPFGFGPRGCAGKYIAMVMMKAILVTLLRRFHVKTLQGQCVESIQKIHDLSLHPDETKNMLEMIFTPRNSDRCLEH
smiles,measurement,setting,value
CC(N)Cc1ccc2c(c1)OCO2 (stereo unspecified),Potency,[1],inactive
same,Potency,[2],inactive
same,Potency,[3],inactive
same,Potency,[4],inactive
same,outcome,[5],inactive
same,Potency,[6],inactive
same,Potency,[7],inactive
same,Potency,[8],inactive
same,outcome,[9],inactive
same,Potency,[10],inactive
same,Potency,[11],inactive
same,Potency,[12],inactive
same,Potency,[13],inactive
same,Potency,[14],inactive
same,Potency,[15],inactive
same,Potency,[16],inactive
same,Potency,Aromatase (Homo sapiens),inactive
same,Potency,[17],inactive
same,Potency,[18],inactive
same,PLD induction,[19],-3.76% [at 1.53 µM]
C=C[C@H]1CN2CC[C@H]1C[C@H]2[C@H](OC(=O)OCC)c1ccnc2ccc(OC)cc12,Potency,[1],inactive
same,Potency,[2],inactive
same,Potency,[3],inactive
same,Potency,[4],inactive
same,outcome,[5],inactive
same,Potency,[6],inactive
same,Potency,[7],inactive
same,Potency,[8],inactive
same,outcome,[9],inactive
same,Potency,[10],inactive
same,Potency,[11],inactive
same,Potency,[13],inactive
same,Potency,[14],inactive
same,Potency,[16],inactive
same,Potency,Aromatase (Homo sapiens),inactive
same,Potency,[17],inactive
same,Potency,[18],inactive
same,Potency,[19],inactive
C[C@@H]1[C@H]2Cc3ccc(O)cc3[C@]1(C)CCN2C,Potency,[1],inactive
same,Potency,[2],inactive
same,Potency,[3],inactive
same,Potency,[4],inactive
same,outcome,[5],inactive
same,Potency,[6],inactive
same,Potency,[7],inactive
same,Potency,[8],inactive
same,outcome,[9],inactive
same,Potency,[10],inactive
same,Potency,[11],inactive
same,Potency,[12],89.3 µM (active)
same,Potency,[14],inactive
same,Potency,[15],inactive
same,Potency,[16],inactive
same,Potency,[17],inactive
same,Potency,[18],inactive
same,Potency,[19],inactive
CN[C@]1(c2ccccc2Cl)CCCCC1=O,Potency,[1],inactive
same,Potency,[2],inactive
same,Potency,[3],inactive
same,Potency,[4],inactive
same,outcome,[5],inactive
same,Potency,[6],inactive
same,Potency,[7],inactive
same,Potency,[8],inactive
same,outcome,[9],inactive
same,Potency,[10],inactive
same,Potency,[11],inactive
same,Potency,[12],inactive
same,Potency,[13],inactive
same,Potency,[14],inactive
same,Potency,[16],inactive
same,Potency,Aromatase (Homo sapiens),inactive
same,Potency,[17],inactive
same,Potency,[18],inactive
same,Potency,[19],inactive
CCc1cc(OC)c(C[C@@H](C)N)cc1OC,Potency,[1],inactive
same,Potency,[2],inactive
same,Potency,[3],inactive
same,Potency,[4],inactive
same,outcome,[5],inactive
same,Potency,[6],inactive
same,Potency,[7],inactive
same,Potency,[8],inactive
same,outcome,[9],inactive
same,Potency,[10],inactive
same,Potency,[11],inactive
same,Potency,[12],56.7 µM (active)
same,Potency,[13],inactive
same,Potency,[14],inactive
same,Potency,[15],inactive
same,Potency,Aromatase (Homo sapiens),inactive
same,Potency,[17],inactive
same,Potency,[19],inactive
Clc1ccc(C(Cn2ccnc2)OCc2csc3c(Cl)cccc23)c(Cl)c1 (stereo unspecified),Potency,[1],inactive
same,Potency,[3],inactive
same,Potency,[4],inactive
same,outcome,[5],inactive
same,Potency,[6],inactive
same,Potency,[7],inactive
same,Potency,[8],inactive
same,outcome,[9],inactive
same,Potency,[10],inactive
same,Potency,[11],inactive
same,Potency,[12],12.7 µM (active)
same,Potency,[15],inactive
same,Potency,[16],inactive
same,Potency,Aromatase (Homo sapiens),4.03 µM (active)
same,Potency,[17],inactive
same,Potency,[18],inactive
same,Potency,[19],inactive
CCC1(c2ccccc2)C(=O)NC(=O)N(C)C1=O (stereo unspecified),Potency,[1],inactive
same,Potency,[2],inactive
same,Potency,[3],inactive
same,Potency,[4],inactive
same,outcome,[5],inactive
same,Potency,[6],inactive
same,Potency,[7],inactive
same,Potency,[8],inactive
same,outcome,[9],inactive
same,Potency,[10],inactive
same,Potency,[11],inactive
same,Potency,[12],inactive
same,Potency,[13],inactive
same,Potency,[14],inactive
same,Potency,[16],inactive
same,Potency,Aromatase (Homo sapiens),inactive
same,Potency,[17],inactive
same,Potency,[18],inactive
same,Potency,[19],inactive
CCCC(C)(COC(N)=O)COC(=O)NC1CC1 (stereo unspecified),Potency,[1],inactive
same,Potency,[2],inactive
same,Potency,[3],inactive
same,Potency,[4],inactive
same,outcome,[5],inactive
same,Potency,[6],inactive
same,Potency,[7],inactive
same,Potency,[8],inactive
same,outcome,[9],inactive
same,Potency,[10],inactive
same,Potency,[11],inactive
same,Potency,[12],inactive
same,Potency,[13],inactive
same,Potency,[14],inactive
same,Potency,[15],inactive
same,Potency,[16],inactive
same,Potency,Aromatase (Homo sapiens),inactive
same,Potency,[17],inactive
same,Potency,[18],inactive
same,Potency,[19],inactive
c1ccc(C2(N3CCCC3)CCCCC2)cc1,Potency,[1],inactive
same,Potency,[2],26.6 µM (active)
same,Potency,[4],inactive
same,outcome,[5],inactive
same,Potency,[6],inactive
same,Potency,[7],inactive
same,Potency,[8],inactive
same,outcome,[9],inactive
same,Potency,[10],inactive
same,Potency,[11],inactive
same,Potency,[12],5.31 µM (active)
same,Potency,[13],inactive
same,Potency,[15],inactive
same,Potency,[16],inactive
same,Potency,Aromatase (Homo sapiens),inactive
same,Potency,[17],inactive
same,Potency,[18],inactive
same,Potency,[19],inactive
C[C@]12CC[C@@H]3c4ccc(OC(=O)N(CCCl)CCCl)cc4CC[C@H]3[C@@H]1CC[C@@H]2OP(=O)(O)O,Potency,[1],inactive
same,Potency,[2],inactive
same,Potency,[3],inactive
same,Potency,[4],inactive
same,outcome,[5],inactive
same,Potency,[6],inactive
same,Potency,[7],inactive
same,Potency,[8],inactive
same,outcome,[9],inactive
same,Potency,[10],inactive
same,Potency,[11],inactive
same,Potency,[12],inactive
same,Potency,[13],inactive
same,Potency,[15],inactive
same,Potency,[16],inactive
same,Potency,Aromatase (Homo sapiens),inactive
same,Potency,[17],inactive
same,Potency,[18],inactive
same,Potency,[19],inactive
